Measured values from the supplement of paper PMC7724964.

Tests used:
Test in all cases: phage ELISA signal ratio (GST-PRM binding over GST background); higher = stronger binding of peptide-phage to the PRM
[1] = biological target: PLEK2 238-353 PH (domain begin residue: 238, domain end residue: 353)
Summary of the method: (§1)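 An M13 phage library with randomized hexadecapeptides on the gene-8 major coat protein, each peptide lacking cysteine and flanked by glycine, was selected for five rounds against human peptide recognition domains fused to the C-terminus of glutathione S-transferase (GST) and expressed in 96-well plates. Approximately 48 clones from rounds 4 and 5 went to phage ELISA. The reported value is the ELISA signal on the GST-domain fusion over the signal on GST alone, and positive clones were sequenced.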

[2] = biological target: RANBP1 39-170 Ran_BP1 (domain begin residue: 39, domain end residue: 170), P43487
Chain of RANBP1 39-170 Ran_BP1 (domain begin residue: 39, domain end residue: 170), P43487 (P43487 whole entry): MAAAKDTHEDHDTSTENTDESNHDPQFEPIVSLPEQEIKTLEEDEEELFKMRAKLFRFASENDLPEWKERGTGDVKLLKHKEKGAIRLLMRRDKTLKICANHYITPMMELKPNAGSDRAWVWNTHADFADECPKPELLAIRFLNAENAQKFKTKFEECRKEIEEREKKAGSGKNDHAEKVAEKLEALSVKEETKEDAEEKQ
Summary of the method: as §1

[3] = biological target: T1, PPARG 233-505 Hormone_recep (domain begin residue: 233, domain end residue: 505), P37231
T1 chain: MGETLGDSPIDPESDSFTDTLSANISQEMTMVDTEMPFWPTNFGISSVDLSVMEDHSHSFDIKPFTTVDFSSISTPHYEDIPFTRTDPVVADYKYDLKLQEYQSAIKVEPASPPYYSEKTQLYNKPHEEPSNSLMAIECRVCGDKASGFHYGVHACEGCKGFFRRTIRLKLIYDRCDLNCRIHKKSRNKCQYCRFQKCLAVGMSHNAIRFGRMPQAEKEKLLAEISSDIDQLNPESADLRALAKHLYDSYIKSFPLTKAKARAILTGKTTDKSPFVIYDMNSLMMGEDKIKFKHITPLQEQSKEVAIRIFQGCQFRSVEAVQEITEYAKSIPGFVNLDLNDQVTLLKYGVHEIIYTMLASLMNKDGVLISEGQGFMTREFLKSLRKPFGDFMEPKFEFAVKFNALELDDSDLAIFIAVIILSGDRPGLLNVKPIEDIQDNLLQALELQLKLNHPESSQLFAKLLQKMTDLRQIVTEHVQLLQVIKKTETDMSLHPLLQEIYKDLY
Summary of the method: as §1

[4] = biological target: PLEK2 123-229 DEP (domain begin residue: 123, domain end residue: 229)
Summary of the method: as §1

[5] = biological target: PPIE 138-301 Pro_isomerase (domain begin residue: 138, domain end residue: 301), Q9UNP9
Chain of PPIE 138-301 Pro_isomerase (domain begin residue: 138, domain end residue: 301), Q9UNP9 (Q9UNP9 whole entry): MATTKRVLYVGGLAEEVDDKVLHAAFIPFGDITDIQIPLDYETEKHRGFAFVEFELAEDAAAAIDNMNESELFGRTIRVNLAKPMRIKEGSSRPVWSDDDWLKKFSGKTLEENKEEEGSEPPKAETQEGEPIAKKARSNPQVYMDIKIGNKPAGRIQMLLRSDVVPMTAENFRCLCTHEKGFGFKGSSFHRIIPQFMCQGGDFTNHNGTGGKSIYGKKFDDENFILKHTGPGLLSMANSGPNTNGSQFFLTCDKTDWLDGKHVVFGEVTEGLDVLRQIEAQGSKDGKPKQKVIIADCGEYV
Summary of the method: as §1

[6] = biological target: T2, RALA 11-183 Ras (domain begin residue: 11, domain end residue: 183), P11233
T2 chain: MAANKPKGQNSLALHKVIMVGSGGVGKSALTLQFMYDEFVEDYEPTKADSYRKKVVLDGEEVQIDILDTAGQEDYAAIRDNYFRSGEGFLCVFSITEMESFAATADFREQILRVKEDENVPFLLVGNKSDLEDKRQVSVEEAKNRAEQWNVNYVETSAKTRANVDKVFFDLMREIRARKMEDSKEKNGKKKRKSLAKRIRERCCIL
Summary of the method: as §1

[7] = biological target: T3, PPWD1 486-646 Pro_isomerase (domain begin residue: 486, domain end residue: 646), Q96BP3
T3 chain: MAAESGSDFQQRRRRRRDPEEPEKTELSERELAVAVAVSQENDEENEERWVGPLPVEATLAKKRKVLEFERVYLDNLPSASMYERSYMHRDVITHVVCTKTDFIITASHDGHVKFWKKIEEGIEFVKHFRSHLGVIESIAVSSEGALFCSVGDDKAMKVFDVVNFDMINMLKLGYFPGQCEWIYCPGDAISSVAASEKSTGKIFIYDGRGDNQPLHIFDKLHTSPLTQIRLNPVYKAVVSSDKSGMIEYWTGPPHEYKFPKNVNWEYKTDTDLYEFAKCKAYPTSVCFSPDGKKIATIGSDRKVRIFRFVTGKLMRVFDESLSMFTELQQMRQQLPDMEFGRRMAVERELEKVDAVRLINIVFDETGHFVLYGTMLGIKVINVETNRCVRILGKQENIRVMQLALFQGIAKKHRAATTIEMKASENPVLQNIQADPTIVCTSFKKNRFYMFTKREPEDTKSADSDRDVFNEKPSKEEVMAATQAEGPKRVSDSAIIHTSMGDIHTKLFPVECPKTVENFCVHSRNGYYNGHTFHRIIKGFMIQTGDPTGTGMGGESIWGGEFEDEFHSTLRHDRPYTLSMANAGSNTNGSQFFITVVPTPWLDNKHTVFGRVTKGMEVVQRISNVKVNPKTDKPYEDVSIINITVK
Summary of the method: as §1

[8] = biological target: T4, PLEK 120-231 DEP (domain begin residue: 120, domain end residue: 231), P08567
T4 chain: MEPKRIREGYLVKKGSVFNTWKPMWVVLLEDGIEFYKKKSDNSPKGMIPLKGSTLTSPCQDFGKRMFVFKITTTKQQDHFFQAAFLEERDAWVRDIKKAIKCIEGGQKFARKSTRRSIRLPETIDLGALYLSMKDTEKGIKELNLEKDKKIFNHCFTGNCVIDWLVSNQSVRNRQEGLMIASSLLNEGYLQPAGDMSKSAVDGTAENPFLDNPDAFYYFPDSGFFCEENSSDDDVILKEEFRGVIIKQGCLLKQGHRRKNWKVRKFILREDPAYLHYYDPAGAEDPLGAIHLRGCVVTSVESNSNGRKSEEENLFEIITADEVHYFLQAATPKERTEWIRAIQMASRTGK
Summary of the method: as §1

[9] = biological target: T5, PUF60 460-559 RRM_3 (domain begin residue: 460, domain end residue: 559), Q9UHX1
T5 chain: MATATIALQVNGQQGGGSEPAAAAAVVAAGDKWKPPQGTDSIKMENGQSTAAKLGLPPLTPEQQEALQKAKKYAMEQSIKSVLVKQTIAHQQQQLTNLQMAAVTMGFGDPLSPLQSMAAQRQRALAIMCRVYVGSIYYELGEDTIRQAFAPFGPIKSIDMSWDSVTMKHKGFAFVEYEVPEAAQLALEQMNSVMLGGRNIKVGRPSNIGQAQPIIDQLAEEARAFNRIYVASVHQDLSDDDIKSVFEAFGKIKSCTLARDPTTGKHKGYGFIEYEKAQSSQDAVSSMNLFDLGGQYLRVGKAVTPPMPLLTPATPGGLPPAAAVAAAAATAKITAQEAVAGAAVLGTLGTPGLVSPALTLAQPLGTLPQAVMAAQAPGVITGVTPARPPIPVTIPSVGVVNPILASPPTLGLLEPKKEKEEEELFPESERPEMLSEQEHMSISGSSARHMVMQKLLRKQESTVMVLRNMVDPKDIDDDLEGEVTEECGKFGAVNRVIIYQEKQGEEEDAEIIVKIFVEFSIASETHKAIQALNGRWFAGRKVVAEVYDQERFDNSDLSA
Summary of the method: as §1

[10] = biological target: T6, RAB5A 15-188 Ras (domain begin residue: 15, domain end residue: 188), P20339
T6 chain: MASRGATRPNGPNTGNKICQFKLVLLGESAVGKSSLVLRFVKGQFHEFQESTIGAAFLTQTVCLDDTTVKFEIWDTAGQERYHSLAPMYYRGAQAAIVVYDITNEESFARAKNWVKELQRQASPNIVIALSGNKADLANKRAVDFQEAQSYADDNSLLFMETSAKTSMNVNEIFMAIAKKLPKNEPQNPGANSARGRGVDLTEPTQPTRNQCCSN
Summary of the method: as §1

MSGITDWWENPAYWSW
phage ELISA signal ratio [1]: 3.86

YGMRLPEASQMETWFL
phage ELISA signal ratio [2]: 6.18

WEHLYPWMIPLPGTGV
phage ELISA signal ratio [2]: 6.24

LNDHWVAWHLMKNEIQ
phage ELISA signal ratio [1]: 14.3

AEEHSMSLMSLLLAPS
phage ELISA signal ratio [3]: 5.77

WNWENVWGLDQTHPLW
phage ELISA signal ratio [4]: 3.15

PSEDVSWWWQQHLMDI
phage ELISA signal ratio [3]: 17.6

WDMTLPVLTNHELAYL
phage ELISA signal ratio [2]: 9.02

ESWGPMEQHSYTEQTE
phage ELISA signal ratio [5]: 5.43

LYQEVFEYQGWLCMDL
phage ELISA signal ratio [6]: 32.5

SDVYGPHAHPVHYQDE
phage ELISA signal ratio [5]: 8.93

MHSELNWWEAMQWDSW
phage ELISA signal ratio [1]: 4.7

AVSWGPQWHDFQWALM
phage ELISA signal ratio [7]: 8.34

TLTATDWWEEWNWGEN
phage ELISA signal ratio [1]: 20.9

EPTFGPQPQVFFSTNP
phage ELISA signal ratio [5]: 17

MNEHWTEWYWQSQNFV
phage ELISA signal ratio [1]: 20.4

VSDMRGVPDSFMDVWD
phage ELISA signal ratio [2]: 5.06

YLTWWYDPDHPDWATV
phage ELISA signal ratio [4]: 6.35

WEDWTYWNDHLHLSPE
phage ELISA signal ratio [1]: 8.15

GTEWWQQMALPPDVVV
phage ELISA signal ratio [2]: 7.62

FDQLMHEAYTQWQSQQ
phage ELISA signal ratio [8]: 31.5

SIKHWEQFYASQPPQI
phage ELISA signal ratio [1]: 16.2

EDVELLNKHWYDWAQV
phage ELISA signal ratio [1]: 25

WLVPLPWEETWQNMSL
phage ELISA signal ratio [2]: 5.79

PESWWESWMMDHEWGS
phage ELISA signal ratio [3]: 24.5

PDFWWQQQMADIMQWR
phage ELISA signal ratio [4]: 21.4

WFDEGMWEVINQYNSL
phage ELISA signal ratio [8]: 21.9

LQTYDWWADVMDHVLN
phage ELISA signal ratio [8]: 4.42

HEMFGPQEQSQHMMEW
phage ELISA signal ratio [5]: 4.73

PMTWEMWQIDSAQQTV
phage ELISA signal ratio [5]: 8.08

SRWDQQPGQWIKLSEN
phage ELISA signal ratio [9]: 12

WSSKWDVIDKDYGIMH
phage ELISA signal ratio [9]: 7.28

DGKHWADFYSAFPMLA
phage ELISA signal ratio [1]: 31.8

ENHVPWVPEARWTTPQ
phage ELISA signal ratio [5]: 7.51

DINVTSDMNQHWMQWS
phage ELISA signal ratio [1]: 33.1

WELALPAEHHEHYWSN
phage ELISA signal ratio [2]: 4.36

DHWDAFYTWQKQNYLD
phage ELISA signal ratio [1]: 36.8

RPDIMERLQQLMVWHG
phage ELISA signal ratio [8]: 4.13

TQGKWDMQPTDMHYLS
phage ELISA signal ratio [9]: 13.2

QDLESWWWSEHLSNIM
phage ELISA signal ratio [3]: 14.3

LTHEQMLWQLMDALSE
phage ELISA signal ratio [6]: 19.4

MNHAQIQSPLLWSLLW
phage ELISA signal ratio [3]: 11.6

EIEPWWWDPHHENWAM
phage ELISA signal ratio [4]: 7.12

VYDFIGPQPQTNMASI
phage ELISA signal ratio [5]: 21.8

DFNAHWLEWHAQHVAL
phage ELISA signal ratio [1]: 28.5

DQVLKWNEHWHEWLQA
phage ELISA signal ratio [1]: 26.3

WRMELPVQNHMEVMDL
phage ELISA signal ratio [2]: 6.12

WDLAEWEMIWQDYMNH
phage ELISA signal ratio [10]: 5.62

NKWDMEHWDTEYRSPV
phage ELISA signal ratio [9]: 4.03

MNWGEMWDVRDDQVMV
phage ELISA signal ratio [9]: 7.64

EFEMDFWEMWNAWLSQ
phage ELISA signal ratio [4]: 14.9

QNDGMDKAWVFWHEPT
phage ELISA signal ratio [1]: 20.8

WNWENVWWLDQTHPLW
phage ELISA signal ratio [4]: 10.1

GPEMWNLHWQDWYNEV
phage ELISA signal ratio [1]: 28.3

LHPMLTDMLAPNHMEV
phage ELISA signal ratio [3]: 18.6

PLMMPPEPHWVVNLGI
phage ELISA signal ratio [5]: 10.5

WDVALPQEIVWELADK
phage ELISA signal ratio [2]: 7.66
